Among all 59,000 compounds or so, about 6,500 (11%) were called active. About 15% were inconclusive and are not listed. Rule as the data show it: active = max dye-equivalent concentration above about 10 nM; inconclusive = mostly about 1.1 nM to 9.6 nM; inactive = weaker than that. Shown is part of a subset that was picked to be rich in actives.

The nature of this test: qHTS Assay for Spectroscopic Profiling in A350 Spectral Region. As to conditions: Compound autofluorescence, 340/450 nm, Alexa 350 dye-equivalents; stronger effect = higher value.
As for `O=C(c1cnccn1)N1CCC2(CCCN(Cc3ccccc3)C2)CC1`, the max dye-equivalent concentration entry was “inactive”. Then `CC(C)N(C(=O)COC(=O)c1ccccc1C(=O)N1CCN(c2ccc(F)cc2)CC1)C(C)C`, with “inactive”. For the compound `OCCCN1c2ccccc2Nc2nnc(-c3ccccc3)cc21`, the max dye-equivalent concentration is 110 nM (active). The result for `O=C(Nc1cccc2c1CCCC2)C1CCN(C(=O)NC2CCCCC2)CC1` reads “inactive”; that for `CC1(C)C2CCC1(C)C(OC(=O)CCn1ccnc1)C2` (stereo unspecified), “inactive”.

For the compound `COc1cc(Cl)c(C)cc1NC(=O)CSc1nnc(-c2cccnc2)n1Cc1ccco1`, the max dye-equivalent concentration result is “inactive”. The result for `O=C(CSc1nnc(-c2ccccc2)o1)N1CCOCC1` reads “inactive”; that for `Cc1ccc(S(=O)(=O)C(C#N)c2nc3ccccc3nc2N2CCCC2)cc1C` (stereo unspecified), 190 nM (active); that for `CCn1c(=O)cc(SCC(=O)NCc2ccc3c(c2)OCO3)c2ccccc21`, “inactive”.

In the case of `COc1ccc(C(=O)N2CCC3(CC2)CCN(c2ccccn2)CC3)cc1`, the max dye-equivalent concentration result is “inactive”. As to `CC(C)C(=O)N1CCN(CCN=CC2=C(O)CC(c3ccco3)CC2=O)CC1` (stereo unspecified), the max dye-equivalent concentration entry was “inactive”.

Take `COc1ccc(-c2ccnc(SCC(=O)N3CCOCC3)n2)cc1`: the max dye-equivalent concentration is 100 nM (active). `COCCN1Cc2cccc(C(=O)Nc3ccccc3OC)c2C1=O`: the max dye-equivalent concentration entry is “inactive”.

For the compound `CCCn1nnc2sc3c(c2c1=O)CCC(C)C3` (stereo unspecified), the max dye-equivalent concentration was 32 nM (active). Then `COc1ccc(-n2c(C)cc(C(=O)CSc3nnc(-c4cccs4)o3)c2C)cc1`, with “inactive”; and `Cc1cc(Cl)ccc1N1C(=O)CC(SCCC(=O)O)C1=O` (stereo unspecified), with “inactive”. In the case of `CCOC(=O)Cc1csc(NC(=O)C(C)(C)C)n1`, the max dye-equivalent concentration result is “inactive”.

For `COc1cc(OC)cc(C(=O)Nc2ccc(-c3nc4ccccc4o3)c(O)c2)c1`, the max dye-equivalent concentration was 310 nM (active). Then `COc1ccc(CCNC(=O)CSc2nc(C)nc3c2oc2ccccc23)cc1OC`, with “inactive”; and `CCc1cc(=O)oc2cc(C)cc(OC(C)C(=O)O)c12` (stereo unspecified), with 110 nM (active). On to `CCCCn1c(SCC(=O)NCCc2ccc(OC)c(OC)c2)nc2c1c(=O)n(C)c(=O)n2C`, for which the max dye-equivalent concentration result is “inactive”. Then `COC(=O)c1ccc(N(CC(=O)NC2CCCC2)C(=O)CNC(=O)c2ccco2)cc1`, with “inactive”; and `CCCn1c(SCC(=O)c2ccc3c(c2)OCCO3)nnc1C(C)C`, with “inactive”; and `COc1ccc(N(C(=O)c2cccnc2)S(=O)(=O)c2ccc3c(c2)n(C)c(=O)n3C)cc1`, with “inactive”. With `Cc1ccc(-n2c(SCC(=O)Nc3ccc4c(c3)OCO4)nnc2-c2ccoc2C)cc1`, the max dye-equivalent concentration entry is “inactive”. Take `CCOC(=O)COc1ccc(Cl)cc1C1NC(=O)NC(C)=C1C(C)=O` (stereo unspecified): the max dye-equivalent concentration result was “inactive”. Then `Cc1csc(NC(=O)NC2(C(F)(F)F)Oc3ccccc3O2)n1`, with 100 nM (active). Turning to `COc1ccc(S(=O)(=O)N2CCN(c3ncnc4c(-c5ccccc5)nsc34)CC2)cc1`, the max dye-equivalent concentration is 120 nM (active). Then `O=C(CC1NCCNC1=O)Nc1ccc(Oc2ccccc2)cc1` (stereo unspecified), with “inactive”; and `CCOc1ccccc1C(=O)NCCCn1ccnc1`, with “inactive”; and `COC(=O)c1ccc(NC(=O)C(C)N2C(=O)c3ccccc3C2=O)cc1` (stereo unspecified), with “inactive”. With `CC(N)=NCc1cccc(CN)c1`, the max dye-equivalent concentration result is “inactive”. Turning to `O=C(CS(=O)(=O)Cc1ccccc1)NCC1CCCO1` (stereo unspecified), the max dye-equivalent concentration result was “inactive”. As for `COc1ccc(Cn2cccc(NC(=O)Nc3ccc(C#N)cc3)c2=O)cc1`, the max dye-equivalent concentration entry was “inactive”. Then `COc1ccc2nc(NC3=NCN(CC4CCCO4)CN3)nc(C)c2c1` (stereo unspecified), with 82 nM (active); and `C#CCN1C(=O)C(O)(CC(=O)c2cc(OC)ccc2OC)c2ccccc21` (stereo unspecified), with 14 nM (active). Then `CC(Sc1nc2ccccc2c(=O)n1Cc1ccco1)C(=O)c1ccccc1` (stereo unspecified), with “inactive”.

With `Cc1cc(Cl)c(S(=O)(=O)Nc2ccc3c(c2)OCCO3)cc1OCC(N)=O`, the max dye-equivalent concentration entry is “inactive”. The result for `CCCOP(=O)(c1ccc(N(C)C)cc1)C(O)c1cc(OC)c(OC)c(OC)c1` (stereo unspecified) reads “inactive”; that for `CC(C)(C)c1nc(NCC2CCCO2)c2nnn(Cc3ccccc3)c2n1` (stereo unspecified), “inactive”. Turning to `CCOC(=O)N1CCN(C(=O)C2CCN(c3ncnc4c3sc3cccc(F)c34)CC2)CC1`, the max dye-equivalent concentration is 18 nM (active).

Turning to `COC(=O)c1ccc(CSc2nc3ccccc3c(=O)n2-c2cccc(OC)c2)o1`, the max dye-equivalent concentration result is “inactive”. The result for `CN1CCN(CC(O)COCc2ccc3c(c2)OCO3)CC1` (stereo unspecified) reads “inactive”; that for `O=S1(=O)CCN2C(=N1)SC1=C2CCN(Cc2ccccc2)C1`, “inactive”; that for `COc1ccccc1-n1cnc2cc(C(=O)NCC3CCCO3)ccc21` (stereo unspecified), “inactive”. The result for `CC(=O)Oc1cccc(N2C(=O)CC(Nc3ccc(N4CCOCC4)cc3)C2=O)c1` (stereo unspecified) reads “inactive”; that for `Cc1cc(C)c(C#N)c(SCc2ccccc2C(=O)O)n1`, 13 nM (active).

`CCN1CCN(c2ncnc3c2oc2nc(C)c4c(c23)CC(C)(C)OC4)CC1`: the max dye-equivalent concentration result is “inactive”.

For the compound `CC(C)(C)OC(=O)c1c(N)n(CCCN2CCCC2=O)c2nc3ccccc3nc12`, the max dye-equivalent concentration is 9100 nM (active). Then `COCCCNC(=O)Cn1cc(C(=O)C2CC2)c2ccccc21`, with “inactive”; and `CCCCSc1nnc(-c2ccc(NC(=O)CC)cc2)n1C`, with “inactive”; and `CCOC(=O)c1sc(NC(=O)c2cc(S(=O)(=O)N3CCOCC3)ccc2C)nc1C`, with “inactive”. Then `COc1cc2cc(CN(CCN3CCCC3)C(=O)Nc3ccccc3Cl)c(=O)[nH]c2cc1OC`, with 310 nM (active); and `O=C(c1ccco1)N1CCC2(CC1)CN(c1ncccn1)C2`, with “inactive”; and `O=C(NCc1ccco1)c1cc(-c2cccnc2)nc2ccc(Cl)cc12`, with “inactive”.

Take `Cc1cc(C(F)(F)F)n2ncc(-c3ccccc3)c2n1`: the max dye-equivalent concentration is 12 nM (active). As for `COc1ccc(CC(=O)Nc2c3c(nn2-c2cccc(Cl)c2)CS(=O)C3)cc1` (stereo unspecified), the max dye-equivalent concentration result was “inactive”.

Regarding `O=C(O)c1ccc(C(=O)O)c2c(C(=O)O)ccc(C(=O)O)c12`, the max dye-equivalent concentration entry was “inactive”. Then `C[C@H](NC(=O)NCCc1ccccc1)C(=O)O`, with “inactive”. Consider `CC1(c2ccccc2Cl)NC(=O)N(CC(=O)NC(=O)NCc2ccco2)C1=O` (stereo unspecified), for which the max dye-equivalent concentration result was “inactive”. The result for `CCN(CC)P(=O)(C(NC(=O)OC)C(F)(F)C(F)(F)C(F)(F)C(F)F)N(CC)CC` (stereo unspecified) reads “inactive”. On to `S=c1[nH]nc(SCc2ccccc2Cl)c2[nH]cnc12`, for which the max dye-equivalent concentration result was “inactive”.

Regarding `O=C(COc1ncnc2ccccc12)NC(=O)NCc1ccccc1`, the max dye-equivalent concentration result is “inactive”. For `O=C1C=C(NCCNc2c(F)c(F)c(CO)c(F)c2F)CCC1`, the max dye-equivalent concentration entry is “inactive”. The result for `Cc1ccc(S(=O)(=O)Nc2ccccc2CNc2c(C)n(C)n(-c3ccccc3)c2=O)cc1` reads “inactive”; that for `O=C(C1CCN(S(=O)(=O)c2cccs2)CC1)N1CCCCCC1`, “inactive”; that for `Cc1cc(C)nc(-n2nc(C)cc2NC(=O)c2ccc(Br)o2)n1`, “inactive”. `Cc1cc(OCC(=O)O)c(Cl)cc1Cl`: the max dye-equivalent concentration entry was “inactive”.

As for `CCOc1ccc2nc(NC(=O)CSc3nc4c(c(=O)n(C)c(=O)n4C)n3CC)sc2c1`, the max dye-equivalent concentration entry is “inactive”. The result for `CC(C)c1ccc(NC(=O)NC2CCCCC2)cc1` reads “inactive”; that for `Cn1c(COc2ccc(Cl)cc2)nc2ccccc2c1=O`, “inactive”.
